Inconclusive results are not listed. The source made the active and inactive calls. How the source made its calls: active means hit-call score of the fitted dose curve at least 0.9, where 1 is the maximum; inconclusive means response in the unintended direction; inactive means score below 0.9.
Each compound was assayed against human Vascular Endothelial Growth Factor Receptor 3 (VEGFR3), FLT4 (gene 2324) (UniProt P35916) (assay: NVS_ENZ_hVEGFR3: NovaScreen (NVS) Enzymatic Assay for human Vascular Endothelial Growth Factor Receptor 3 (VEGFR3) (AID 2283229)).
Chain of human Vascular Endothelial Growth Factor Receptor 3 (VEGFR3), FLT4 (gene 2324) (P35916 whole entry, looked up): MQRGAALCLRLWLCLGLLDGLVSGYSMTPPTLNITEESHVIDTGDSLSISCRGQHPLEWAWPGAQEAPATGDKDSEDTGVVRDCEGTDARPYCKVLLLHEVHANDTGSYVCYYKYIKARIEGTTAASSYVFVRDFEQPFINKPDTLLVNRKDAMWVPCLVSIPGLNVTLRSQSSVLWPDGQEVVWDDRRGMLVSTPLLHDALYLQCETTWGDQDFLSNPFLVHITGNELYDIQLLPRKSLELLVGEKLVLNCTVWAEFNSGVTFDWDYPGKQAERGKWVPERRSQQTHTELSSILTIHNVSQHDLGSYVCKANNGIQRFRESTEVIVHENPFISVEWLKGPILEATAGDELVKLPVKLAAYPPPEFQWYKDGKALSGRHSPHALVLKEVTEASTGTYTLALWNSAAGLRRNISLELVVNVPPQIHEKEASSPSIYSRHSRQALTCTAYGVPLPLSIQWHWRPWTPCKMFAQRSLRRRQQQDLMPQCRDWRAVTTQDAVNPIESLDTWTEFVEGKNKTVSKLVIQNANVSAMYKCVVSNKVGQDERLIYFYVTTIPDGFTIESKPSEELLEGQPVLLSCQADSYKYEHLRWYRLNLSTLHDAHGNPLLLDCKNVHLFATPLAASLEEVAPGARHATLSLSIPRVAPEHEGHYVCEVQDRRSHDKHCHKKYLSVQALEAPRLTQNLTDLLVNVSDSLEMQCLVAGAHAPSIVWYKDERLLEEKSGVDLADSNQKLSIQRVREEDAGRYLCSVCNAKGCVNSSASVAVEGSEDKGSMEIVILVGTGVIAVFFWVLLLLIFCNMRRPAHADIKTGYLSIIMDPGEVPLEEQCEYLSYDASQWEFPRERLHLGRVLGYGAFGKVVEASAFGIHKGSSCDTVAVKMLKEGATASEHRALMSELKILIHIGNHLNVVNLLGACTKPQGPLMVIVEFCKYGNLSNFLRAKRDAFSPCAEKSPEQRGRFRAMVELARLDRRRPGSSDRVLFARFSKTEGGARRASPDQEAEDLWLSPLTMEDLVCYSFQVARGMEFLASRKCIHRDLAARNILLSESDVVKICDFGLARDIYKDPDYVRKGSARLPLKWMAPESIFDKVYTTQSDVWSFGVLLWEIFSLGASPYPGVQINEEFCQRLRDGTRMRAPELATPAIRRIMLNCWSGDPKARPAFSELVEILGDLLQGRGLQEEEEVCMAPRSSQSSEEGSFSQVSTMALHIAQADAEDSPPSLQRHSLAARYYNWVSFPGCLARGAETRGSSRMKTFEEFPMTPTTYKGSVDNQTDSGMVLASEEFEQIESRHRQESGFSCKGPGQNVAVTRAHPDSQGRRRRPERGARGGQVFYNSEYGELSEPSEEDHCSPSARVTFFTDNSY
Method in brief: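 Chemicals first run in duplicate at 25 uM, with actives re-tested in concentration series to a top of 50 uM. Recombinant VEGFR3 activity measured after 1 h via fluorescence with mobility-shift product separation; inhibition fitted relative to DMSO.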

Row | Compound | outcome
1 | CC(O)CN(CCN(CC(C)O)CC(C)O)CC(C)O (stereo not given) | inactive
2 | O=C(O)c1cc(N=Nc2ccc(S(=O)(=O)Nc3ccccn3)cc2)ccc1O | inactive
3 | O=C(O)c1cccc(Oc2ccccc2)c1 | inactive
4 | CN(C)c1ccc(N=NS(=O)(=O)O)cc1 | inactive
5 | CC[C@H](C)C(=O)O[C@H]1C[C@@H](C)C=C2C=C[C@H](C)[C@H](CC[C@@H]3C[C@@H](O)CC(=O)O3)[C@H]21 | inactive
6 | Cc1ccc(N)cc1O | inactive
7 | COC(=O)c1c(Cl)c(Cl)c(C(=O)OC)c(Cl)c1Cl | inactive
8 | CC(C)c1cccc(C(C)C)c1N1C(=O)c2ccc(O)cc2C1=O | inactive

These compounds were tested against human Vascular Endothelial Growth Factor Receptor 2 (VEGFR2), KDR (gene 3791) (UniProt P35968) (assay: NVS_ENZ_hVEGFR2: NovaScreen (NVS) Enzymatic Assay for human Vascular Endothelial Growth Factor Receptor 2 (VEGFR2) (AID 2283230)).
Chain of human Vascular Endothelial Growth Factor Receptor 2 (VEGFR2), KDR (gene 3791) (P35968 whole entry, looked up): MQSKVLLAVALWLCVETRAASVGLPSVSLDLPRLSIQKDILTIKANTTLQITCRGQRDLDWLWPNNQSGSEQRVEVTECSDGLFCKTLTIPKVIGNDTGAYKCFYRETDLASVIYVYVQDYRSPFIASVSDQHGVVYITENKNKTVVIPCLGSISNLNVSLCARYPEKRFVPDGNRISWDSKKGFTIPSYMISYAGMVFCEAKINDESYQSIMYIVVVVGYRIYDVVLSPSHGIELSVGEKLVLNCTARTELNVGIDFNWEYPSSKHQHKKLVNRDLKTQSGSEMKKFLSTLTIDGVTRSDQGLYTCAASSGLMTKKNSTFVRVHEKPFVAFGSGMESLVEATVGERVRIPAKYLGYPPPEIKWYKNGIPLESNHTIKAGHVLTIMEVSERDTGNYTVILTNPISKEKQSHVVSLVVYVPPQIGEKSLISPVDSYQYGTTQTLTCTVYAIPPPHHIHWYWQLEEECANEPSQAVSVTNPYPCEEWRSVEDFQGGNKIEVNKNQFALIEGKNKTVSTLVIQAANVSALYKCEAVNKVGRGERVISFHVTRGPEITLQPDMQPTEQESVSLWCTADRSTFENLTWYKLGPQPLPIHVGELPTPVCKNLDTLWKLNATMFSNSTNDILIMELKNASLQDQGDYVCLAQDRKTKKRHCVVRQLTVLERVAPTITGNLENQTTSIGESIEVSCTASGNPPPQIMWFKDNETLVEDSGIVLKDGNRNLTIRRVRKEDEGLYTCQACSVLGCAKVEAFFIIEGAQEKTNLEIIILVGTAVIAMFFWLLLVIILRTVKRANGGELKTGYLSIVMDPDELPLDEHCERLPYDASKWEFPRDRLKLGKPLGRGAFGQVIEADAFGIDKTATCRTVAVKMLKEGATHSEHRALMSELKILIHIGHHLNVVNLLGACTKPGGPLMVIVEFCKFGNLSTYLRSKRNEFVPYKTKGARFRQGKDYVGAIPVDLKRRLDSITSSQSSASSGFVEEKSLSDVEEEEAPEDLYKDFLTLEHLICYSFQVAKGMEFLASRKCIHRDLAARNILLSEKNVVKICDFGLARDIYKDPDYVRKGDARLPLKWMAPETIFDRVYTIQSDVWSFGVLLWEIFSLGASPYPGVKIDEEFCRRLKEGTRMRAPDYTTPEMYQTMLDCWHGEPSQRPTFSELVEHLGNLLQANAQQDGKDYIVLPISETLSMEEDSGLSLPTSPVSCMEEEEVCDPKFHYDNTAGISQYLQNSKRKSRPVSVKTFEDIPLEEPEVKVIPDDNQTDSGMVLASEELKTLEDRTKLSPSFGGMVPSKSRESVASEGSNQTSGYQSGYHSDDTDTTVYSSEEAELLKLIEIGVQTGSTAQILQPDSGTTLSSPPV
Method in brief: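 Cell-free recombinant VEGFR2 kinase, fluorescent substrate with electrophoretic mobility-shift separation; read 1 h after dosing. Screened at 25 uM in duplicate, hits to concentration-response up to 50 uM; loss-of-signal versus DMSO.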

Row | Compound | outcome | AC50
9 | CCOc1cccc(-n2cc(C(=O)N3CCN(c4cc(C(=O)O)c5ccccc5c4)CC3)nc2-c2ccc(C)cc2)c1 | inactive | –
10 | Fc1ccccc1[C@@H](F)COC1CCC(Nc2ncnc3[nH]ncc23)CC1 (stereo not given in full) | – | 0.213 µM (active)
11 | O=C(O)c1cc(N=Nc2ccc(S(=O)(=O)Nc3ccccn3)cc2)ccc1O | inactive | –
12 | CC(C)=CCC/C(C)=C\CO | inactive | –
13 | CCOC(=O)COc1ccc2c(c1)CC(NCC(O)c1cccc(Cl)c1)CC2 (stereo not given) | inactive | –
14 | CN(C)c1ccc(N=NS(=O)(=O)O)cc1 | inactive | –
15 | COc1ccc2sc(C(=O)Nc3nnn[nH]3)c(OC(C)C)c2c1 | inactive | –
16 | CC[C@H](C)C(=O)O[C@H]1C[C@@H](C)C=C2C=C[C@H](C)[C@H](CC[C@@H]3C[C@@H](O)CC(=O)O3)[C@H]21 | inactive | –
17 | CCOCCOCCOCCO | inactive | –
18 | Cc1ccc(N)cc1O | inactive | –
19 | CCC(C)(C)C(=O)O[C@H]1C[C@@H](C)C=C2C=C[C@H](C)[C@H](CC[C@@H]3C[C@@H](O)CC(=O)O3)[C@H]21 | inactive | –
20 | CCCCCCCCCCCCCCCO | inactive | –
21 | Cn1c(=O)cc(Oc2ccc(F)cc2F)c2cnc(NCC(C)(C)O)nc21 | inactive | –
22 | COc1cccc(-c2ccc(/C=C\CN3CCCCCC3)cc2Cl)c1 | inactive | –
23 | C=CC(=C)CCC=C(C)C | inactive | –
24 | On1ccccc1=S | inactive | –

These compounds were tested against sheep Cyclooxygenase-2 (Cox2), PTGS2 (gene 443460) (UniProt P79208) (assay: NVS_ENZ_oCOX2: NovaScreen (NVS) Enzymatic Assay for sheep Cyclooxygenase-2 (Cox2) (AID 2283231)).
Chain of sheep Cyclooxygenase-2 (Cox2), PTGS2 (gene 443460) (P79208 whole entry, looked up): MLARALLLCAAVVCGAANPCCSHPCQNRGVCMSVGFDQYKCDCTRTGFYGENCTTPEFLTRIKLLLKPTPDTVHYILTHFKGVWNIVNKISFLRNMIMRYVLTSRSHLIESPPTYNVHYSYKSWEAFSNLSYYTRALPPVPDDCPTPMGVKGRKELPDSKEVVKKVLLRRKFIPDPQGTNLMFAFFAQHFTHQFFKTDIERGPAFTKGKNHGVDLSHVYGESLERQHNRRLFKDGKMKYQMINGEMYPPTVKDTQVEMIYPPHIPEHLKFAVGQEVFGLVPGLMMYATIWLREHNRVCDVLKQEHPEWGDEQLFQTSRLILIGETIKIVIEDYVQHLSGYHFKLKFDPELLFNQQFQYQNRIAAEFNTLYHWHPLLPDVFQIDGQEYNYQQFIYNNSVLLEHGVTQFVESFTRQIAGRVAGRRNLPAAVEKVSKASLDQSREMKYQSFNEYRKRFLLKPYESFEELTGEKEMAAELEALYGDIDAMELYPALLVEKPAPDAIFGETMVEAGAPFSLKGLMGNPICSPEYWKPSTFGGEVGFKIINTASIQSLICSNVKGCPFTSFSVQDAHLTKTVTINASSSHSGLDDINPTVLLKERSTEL
Method in brief: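 Colorimetric absorbance read-out of COX activity, taken 0.66 hour post-dosing, using native protein from sheep placenta. Single-concentration duplicate screen (25 uM), then singleton concentration-response up to 50 uM for actives.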

Row | Compound | AC50
25 | CCOc1cccc(-n2cc(C(=O)N3CCN(c4cc(C(=O)O)c5ccccc5c4)CC3)nc2-c2ccc(C)cc2)c1 | 6.87 µM (active)
26 | O=C(OC[C@H]1O[C@@H](OC(=O)c2cc(O)c(O)c(OC(=O)c3cc(O)c(O)c(O)c3)c2)[C@H](OC(=O)c2cc(O)c(O)c(OC(=O)c3cc(O)c(O)c(O)c3)c2)[C@@H](OC(=O)c2cc(O)c(O)c(OC(=O)c3cc(O)c(O)c(O)c3)c2)[C@@H]1OC(=O)c1cc(O)c(O)c(OC(=O)c2cc(O)c(O)c(O)c2)c1)c1cc(O)c(O)c(OC(=O)c2cc(O)c(O)c(O)c2)c1 | 2.87 µM (active)
27 | CC(C)=CCC/C(C)=C\CO | 4.26 µM (active)
28 | CC[C@H](C)C(=O)O[C@H]1C[C@@H](C)C=C2C=C[C@H](C)[C@H](CC[C@@H]3C[C@@H](O)CC(=O)O3)[C@H]21 | 8.83 µM (active)
29 | CC(=O)c1ccc2c(c1)[C@H](NC(=O)c1ccc(F)cc1)[C@@H](O)C(C)(C)O2 | 11.3 µM (active)
30 | COc1ccc(-n2nc(C(F)F)cc2-c2ccc(S(C)=O)cc2)cc1 (stereo not given) | 0.478 µM (active)
31 | CC(C)c1cccc(C(C)C)c1N1C(=O)c2ccc(O)cc2C1=O | 4.32 µM (active)

Each compound was assayed against sheep Cyclooxygenase-1 (Cox1), PTGS1 (gene 443551) (UniProt P05979) (assay: NVS_ENZ_oCOX1: NovaScreen (NVS) Enzymatic Assay for sheep Cyclooxygenase-1 (Cox1) (AID 2283239);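 further: actives reduce cyclooxygenase activity so potencies are for inhibitors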).
Chain of sheep Cyclooxygenase-1 (Cox1), PTGS1 (gene 443551) (P05979 whole entry, looked up): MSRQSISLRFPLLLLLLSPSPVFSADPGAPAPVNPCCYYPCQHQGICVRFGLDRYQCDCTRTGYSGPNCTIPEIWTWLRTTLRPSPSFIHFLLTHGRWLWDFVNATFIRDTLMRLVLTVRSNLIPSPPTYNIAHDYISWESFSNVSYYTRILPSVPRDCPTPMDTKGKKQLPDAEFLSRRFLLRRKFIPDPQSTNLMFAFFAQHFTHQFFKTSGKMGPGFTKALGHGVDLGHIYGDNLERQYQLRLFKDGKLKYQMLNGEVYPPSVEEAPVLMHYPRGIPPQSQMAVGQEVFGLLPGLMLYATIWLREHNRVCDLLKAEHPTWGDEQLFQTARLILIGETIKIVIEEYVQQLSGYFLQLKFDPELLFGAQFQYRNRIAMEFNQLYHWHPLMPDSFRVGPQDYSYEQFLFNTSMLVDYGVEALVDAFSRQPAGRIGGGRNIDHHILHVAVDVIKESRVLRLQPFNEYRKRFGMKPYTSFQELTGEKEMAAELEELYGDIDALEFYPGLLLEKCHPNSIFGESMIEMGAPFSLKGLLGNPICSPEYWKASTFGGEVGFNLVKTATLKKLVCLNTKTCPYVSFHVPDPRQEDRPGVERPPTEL
Method in brief: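 Cell-free colorimetric assay of enzyme activity in a native extract of ovine seminal vesicles. Absorbance was read 0.66 hour after compound addition. Loss of signal relative to the DMSO negative control was scored, with actives from the 25 uM duplicate primary screen retested in concentration series.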

Row | Compound | AC50
32 | O=C(OC[C@H]1O[C@@H](OC(=O)c2cc(O)c(O)c(OC(=O)c3cc(O)c(O)c(O)c3)c2)[C@H](OC(=O)c2cc(O)c(O)c(OC(=O)c3cc(O)c(O)c(O)c3)c2)[C@@H](OC(=O)c2cc(O)c(O)c(OC(=O)c3cc(O)c(O)c(O)c3)c2)[C@@H]1OC(=O)c1cc(O)c(O)c(OC(=O)c2cc(O)c(O)c(O)c2)c1)c1cc(O)c(O)c(OC(=O)c2cc(O)c(O)c(O)c2)c1 | 4.31 µM (active)
33 | CC(C)=CCC/C(C)=C\CO | 25 µM (active)
34 | CC[C@H](C)C(=O)O[C@H]1C[C@@H](C)C=C2C=C[C@H](C)[C@H](CC[C@@H]3C[C@@H](O)CC(=O)O3)[C@H]21 | 34.3 µM (active)
35 | CC(C)c1cccc(C(C)C)c1N1C(=O)c2ccc(O)cc2C1=O | 2.48 µM (active)
